From PubChem
An excerpt weighted towards active compounds, which were near 1.3% of everything screened.
RPL19A-GFP yeast: RPL19A-GFP expression modulators in yeast, primary screen, cell-based, S. cerevisiae, multiplex flow cytometry, MLPCN. percent response vs DMSO, % at 10 µM. hit rate 0.3% among 330,000. AID 2025, 2009. S. cerevisiae RPL19A-GFP strain, 3 h; hits give low values;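 active = percent response vs DMSO below 50%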;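 note: median channel GFP fluorescence of the barcoded RPL19A-GFP strain; lower means less RPL19A-GFP as with rapamycin TOR inhibition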
CIT2 TOR yeast: modulators of CIT2-GFP expression in yeast, primary screen, S. cerevisiae, GFP fusion, multiplex flow cytometry, MLPCN library | S. cerevisiae CIT2-GFP strain, 3 h; 100 means same as DMSO wells | GFP response vs DMSO, % at 10 µM | hit rate 0.065% among 320,000 | AID 2029, 2009;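 active = GFP response relative to DMSO above a set limit, near the screen mean plus 3 SD, cut at about 150% in these data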;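 note: ratio of well median GFP fluorescence to mean of DMSO wells on the plate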
MEP2-GFP yeast: modulators of MEP2-GFP levels in yeast, primary screen, S. cerevisiae, multiplex flow cytometry, MLPCN library; AID 2016, 2009; GFP response vs DMSO, % at 10 µM; hit rate 0.51% among 330,000; S. cerevisiae MEP2-GFP strain, 3 h; 100% = DMSO control level;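 active = GFP response versus DMSO above a set limit, roughly screen mean plus 3 SD, cut at about 180% in these data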;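 note: median GFP fluorescence of the barcode-gated MEP2-GFP cells per well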
AGP1 TOR yeast: modulators of AGP1-GFP expression in yeast TOR pathway, primary screen, cell-based, multiplex flow cytometry, S. cerevisiae, MLPCN library; 3 h; GFP as percent of DMSO wells; GFP response vs DMSO, % at 10 µM; hit rate 0.02% among 320,000; AID 2066, 2009;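 active = GFP response relative to DMSO above a set limit, near screen average plus 3 SD, cut at about 150% in these data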;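 note: median GFP channel fluorescence of the gated AGP1 strain per well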
Efflux pump mplx: inhibitors of Candida efflux pumps in yeast, primary screen, S. cerevisiae, Nile Red, multiplex. S. cerevisiae Candida pump triplex. inhibition, % at 10 µM. hit rate 0.44% among 330,000. AID 485275, 2010;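 active = plate passing quality check with inhibition over a set limit, or well fluorescence over plate mean plus 4 SD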;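 note: Nile Red retained in pooled yeast measured as flow cytometry median fluorescence; higher means more Nile Red kept so more efflux inhibition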
LAP4-GFP MLPCN: modulators of LAP4-GFP expression in yeast, primary screen, S. cerevisiae, multiplex flow cytometry, MLPCN library | GFP response vs DMSO, % at 10 µM | hit rate 0.34% among 320,000 | AID 2023, 2009 | 3 h; median GFP as percent of DMSO wells;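 active = GFP response vs DMSO above a set limit, about the screen mean plus 3 SD, cut at about 150% in these data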
LAP4 cherry2: LAP4-GFP expression modulators in yeast, confirmation, cell-based, second cherry pick, flow cytometry; GFP response vs DMSO, % at 10 µM; S. cerevisiae LAP4-GFP strain, 3 h; shares compounds with LAP4-GFP MLPCN; AID 2621, 2010; hit rate 20% among 590;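 active = GFP signal as percent of the solvent control above about 150%, meaning raised reporter expression, limit read from the data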
MEP2 cherry2: modulators of MEP2-GFP levels in yeast, confirmation, S. cerevisiae, flow cytometry GFP, second cherry picks; shares compounds with LAP4-GFP MLPCN; S. cerevisiae MEP2-GFP strain, 3 h; GFP response vs DMSO, % at 10 µM; hit rate 10% among 590; AID 2622, 2010;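 active = GFP signal above 150% of the solvent control wells, that is a rise of more than half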;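 note: median channel GFP fluorescence of all gated yeast cells per well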
RPL19A-GFP pick2: RPL19A-GFP modulators in TOR pathway yeast, confirmation, cell-based, S. cerevisiae, flow cytometry, second cherry pick | shares compounds with LAP4-GFP MLPCN | S. cerevisiae RPL19A-GFP strain, 3 h; hits give low values; 100% means same as DMSO wells | GFP response vs DMSO, % at 10 µM | hit rate 3% among 590 | AID 2623, 2010;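 active = under 65% GFP response relative to DMSO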;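 note: median GFP channel fluorescence per well over the all cells gate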
CIT2-GFP pick2: modulators of CIT2-GFP expression in yeast, confirmation, flow cytometry, second cherry pick, single plex | shares compounds with LAP4-GFP MLPCN | S. cerevisiae CIT2-GFP strain, 3 h; DMSO control wells read 100% | GFP response vs DMSO, % at 10 µM | hit rate 8% among 590 | AID 2624, 2010;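 active = GFP response vs DMSO above about 150%, limit read from the data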;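 note: median green fluorescence per well over all gated yeast cells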
AGP1-GFP pick2: AGP1-GFP expression modulators, hit retest, confirmation, cell-based, flow cytometry, S. cerevisiae, cherry pick set 2. shares compounds with LAP4-GFP MLPCN. S. cerevisiae AGP1-GFP strain, 3 h. percent response vs DMSO, % at 10 µM. 590 tested, under 10 active;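 active = over 150 percent of DMSO response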;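 note: median GFP channel fluorescence over all cells without mother daughter split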
Yeast autofluor: compound autofluorescence in yeast s288c, dose response, artefact control for yeast TOR pathway GFP screen, s288c strain. shares compounds with LAP4-GFP MLPCN. S. cerevisiae s288c, 520 nm autofluorescence, flow cytometry, 3 h; hits give high values; zero means same as solvent-only cells. fluorescence change (kMESF span) at 33 µM. 610 tested, under 10 active;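 active = fluorescence span over the dose series, or activity score, above about 33, limit read from the data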
Of the large screens only hits and unclear results are named; the others gave an inactive call (follow-up assays come after a bar, where shown); [ ] = remark or other dose.

Cc1[nH]c2c(C)cccc2c1CN1CCC(CO)(Cc2ccccc2)CC1	none
CC1(C)C2CCC1(CS(=O)(=O)N1CCC(C(N)=O)CC1)C(=O)C2 (configuration not stated)	none
COc1ccccc1CNC(=O)C1CCN(S(=O)(=O)c2ccc3nc4c(c(C(=O)O)c3c2)CCCC4)CC1	RPL19A-GFP yeast 35[may fluoresce violet], CIT2 TOR yeast inconclusive, MEP2-GFP yeast 258[may fluoresce violet], AGP1 TOR yeast inconclusive
O=S(=O)(Nc1cccc(-c2ccc(N3CCCCCC3)nn2)c1)c1ccccc1F	RPL19A-GFP yeast 47.0
C#CCOc1c(Br)cc(/C=C2/C(=O)ON=C2C)cc1OC	LAP4-GFP MLPCN 197.5 | LAP4 cherry2 187.4 | MEP2 cherry2 inactive | RPL19A-GFP pick2 inactive | CIT2-GFP pick2 inactive | AGP1-GFP pick2 inactive | Yeast autofluor inactive
CC(C)CN1CCN(Cc2cnc(-c3ccc(Cl)cc3)nc2)CC1CCO (configuration not stated)	none | LAP4 cherry2 inactive | MEP2 cherry2 inactive | RPL19A-GFP pick2 inactive | CIT2-GFP pick2 inactive | AGP1-GFP pick2 inactive
CC1Cc2nc(SCC(=O)NCC3CCCO3)n(C)c(=O)c2S1 (configuration not stated)	none
COc1cccc(CNC(=O)c2ccc3c(c2)N(C)CCS3)c1OC	CIT2 TOR yeast 161.4, MEP2-GFP yeast 758.7, AGP1 TOR yeast 154.1, LAP4-GFP MLPCN 258.4 | LAP4 cherry2 inactive | MEP2 cherry2 inactive | RPL19A-GFP pick2 inactive | CIT2-GFP pick2 inactive | AGP1-GFP pick2 inactive
Cc1ccc(N(C(=O)CNC(=O)c2ccco2)C(C(=O)NC2CCCCC2)c2cccnc2)cc1C (configuration not stated)	none
COC(=O)/C=C/c1ccc(-n2cncn2)cc1	none
COc1cccc(C2C(C(=O)Nc3nc4ccccc4s3)=C(C)NC3=C2C(=O)CC(C)(C)C3)c1OC (configuration not stated)	none
CN(CC(=O)Nc1ccc2c(c1)OCO2)S(=O)(=O)c1cccs1	RPL19A-GFP yeast 45[may fluoresce violet], CIT2 TOR yeast inconclusive, MEP2-GFP yeast 302[may fluoresce violet], AGP1 TOR yeast inconclusive
O=C(CSc1cccc[n+]1[O-])C12CC3CC(CC(C3)C1)C2	none
Fc1cccc(Nc2ncnc3c2cnn3-c2ccccc2)c1	LAP4-GFP MLPCN 156.9 | LAP4 cherry2 inactive | MEP2 cherry2 inactive | RPL19A-GFP pick2 inactive | CIT2-GFP pick2 inactive | AGP1-GFP pick2 inactive | Yeast autofluor inactive
